# Results taken from PubChem BioAssay AID1347418 (Sanford-Burnham Center for Chemical Genomics, 2020).
# “And” between values parts separate entries of the source, which are not always exact repeats. Identical values can stand only once. In all, about 1,300 compounds went through this assay and about 750 (58%) were called active. This is one part of the list.
# Molecular target: Sulfhydryl oxidase 1 (Homo sapiens) (UniProt O00391)
# Experiment: inhibition of human sulfhydryl oxidase QSOX1 – biochemical, ROS-Glo H2O2 luminescence, HTS, primary screen (AID 1347418)
# Conditions: recombinant QSOX1, ROS-Glo H2O2 luminescence; at 12.5 µM; active compounds read high; active = any value above zero
# Sequence of Sulfhydryl oxidase 1 (Homo sapiens) (O00391 whole entry, looked up): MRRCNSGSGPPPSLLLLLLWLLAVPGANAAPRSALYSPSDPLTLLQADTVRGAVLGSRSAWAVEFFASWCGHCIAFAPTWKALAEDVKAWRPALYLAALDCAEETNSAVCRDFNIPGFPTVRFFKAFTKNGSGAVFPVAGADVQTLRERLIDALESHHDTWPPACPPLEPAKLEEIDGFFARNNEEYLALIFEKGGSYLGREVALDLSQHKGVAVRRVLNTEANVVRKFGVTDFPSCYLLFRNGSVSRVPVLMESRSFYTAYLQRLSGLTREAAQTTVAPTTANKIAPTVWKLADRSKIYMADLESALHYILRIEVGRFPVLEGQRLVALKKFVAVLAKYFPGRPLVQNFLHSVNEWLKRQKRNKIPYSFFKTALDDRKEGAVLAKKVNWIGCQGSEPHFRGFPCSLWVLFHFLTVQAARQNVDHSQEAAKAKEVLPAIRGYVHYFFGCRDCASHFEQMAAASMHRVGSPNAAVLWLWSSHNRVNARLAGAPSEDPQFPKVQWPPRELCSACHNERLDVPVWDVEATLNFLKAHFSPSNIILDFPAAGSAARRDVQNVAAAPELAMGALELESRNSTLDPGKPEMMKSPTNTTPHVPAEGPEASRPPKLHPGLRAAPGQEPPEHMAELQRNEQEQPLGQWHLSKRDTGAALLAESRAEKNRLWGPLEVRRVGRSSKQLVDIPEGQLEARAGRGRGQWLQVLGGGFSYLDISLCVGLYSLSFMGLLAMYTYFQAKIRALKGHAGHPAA
row,SMILES,inhibition
1,C=C[C@@]1(C)CC(=O)[C@]2(O)[C@@]3(C)[C@H](O)CCC(C)(C)[C@@H]3[C@H](O)[C@H](OC(C)=O)[C@@]2(C)O1,19.3% (active)
2,Brc1c(NC2=NCCN2)ccc2nccnc12,-3.8% (inactive)
3,N[C@@H](CC(=O)O)C(=O)O,4.2% (active)
4,NC(N)=NC(=O)Cc1c(Cl)cccc1Cl,-6.8% (inactive)
5,CC(CCc1ccccc1)NCC(O)c1ccc(O)c(C(N)=O)c1 (centres undefined),2.1% (active)
6,CCN(CC)CCn1c(=O)c(Cc2ccc(OC)cc2)nc2ccccc21,1.7% (active)
7,Cn1ncc(S(=O)(=O)Cc2ccccc2)c(Br)c1=O,-5.4% (inactive)
8,Cc1nc2c(OCc3ccccc3)cccn2c1CC#N,-7.9% (inactive)
9,CC(C)(C)c1cc(/C=C(\C#N)C(N)=S)cc(C(C)(C)C)c1O,37.7% (active)
10,CC(C)[C@@H]1CC[C@@H](C)C[C@@H]1P(=O)(c1ccccc1)c1ccccc1,2.9% (active)
11,COc1cccc2c1[C@@H]1CN(CCCCn3c(=O)[nH]c4c(sc5ncc(-c6ccccc6)nc54)c3=O)C[C@@H]1CO2,-1.5% (inactive)
12,Nc1ccc(-c2ccc3ccccc3n2)cc1,14.6% (active)
13,Nc1ncnc2c1ncn2C1CCCO1 (centres undefined),-0.8% (inactive)
14,COc1ccc2c(c1OC)C(=O)O[C@@H]2[C@H]1c2c(cc3c(c2OC)OCO3)CCN1C,-4.2% (inactive)
15,CCCCCCCCCCCCCCCCCCNC(=O)OCC(COP(=O)([O-])OCC[n+]1ccsc1)OC (centres undefined),-4.6% (inactive)
16,O=C(O)c1cccnc1C(=O)O,-3% (inactive)
17,C[C@](N)(Cc1ccc(O)cc1)C(=O)O,-2.7% (inactive)
18,NS(=O)(=O)c1cc2c(cc1Cl)NC(C1CC3C=CC1C3)NS2(=O)=O (centres undefined),-0.4% (inactive)
19,N=C(N)SCCc1cnc[nH]1,2.7% (active)
20,COc1ccc2[nH]cc(CCNC(C)=O)c2c1,5.6% (active)
21,CCCn1c(=O)c2[nH]c(-c3ccc(OCC(=O)NCCN)cc3)nc2n(CCC)c1=O,0.5% (active)
22,CC(N)=NCCCC[C@@H](N)C(=O)O,-0.6% (inactive)
23,O=C(O)CCC/C=C\C[C@@H]1[C@@H](/C=C/[C@H](O)C2Cc3ccccc3C2)[C@@H](F)C[C@@H]1O,7.1% (active)
24,Cc1ccccc1C(OCCN(C)C)c1ccccc1 (centres undefined),-1.5% (inactive)
25,CC(C)(C)c1onc(OCP(=O)(O)O)c1CC(N)C(=O)O (centres undefined),4.7% (active)

row,SMILES,inhibition
1,CNCCCC1c2ccccc2C=Cc2ccccc21,-4.7% (inactive)
2,O=S(=O)(c1cccc2c(Cl)cccc12)N1CCCNCC1,0.5% (active)
3,CN=c1nc(-c2ccccc2)n(-c2ccccc2)s1,-4.5% (inactive)
4,Nc1nc(Cl)nc2c1ncn2[C@@H]1O[C@H](CO)[C@H](O)C1O (some centres undefined),-0.3% (inactive)
5,O=Nc1c(-c2c(O)[nH]c3ccccc23)[nH]c2ccccc12,42.8% (active)
6,NC(=O)c1cnccn1,0.9% (active)
7,CCc1cccc2c3c([nH]c12)C(CC)(CC(=O)O)OCC3 (centres undefined),9.9% (active)
8,CC(Cc1ccc(O)c(O)c1)C(C)Cc1ccc(O)c(O)c1 (centres undefined),45.8% (active)
9,OC[C@H]1O[C@H](n2cnc3c(N[C@H]4CCC[C@@H]4O)ncnc32)[C@H](O)[C@@H]1O,-1.9% (inactive)
10,O=C(O)/C=C/C(O)c1ccc(Cl)cc1 (centres undefined),-2.6% (inactive)
11,CCCCCCN(CCCCCC)C(=O)Cc1c(-c2ccc(F)cc2)[nH]c2ccccc12,-2.9% (inactive)
12,NCCCCCCCCCCN,0% (inactive)
13,CNCCNS(=O)(=O)c1cccc2cnccc12,-3% (inactive)
14,CCN1CCCC1CNC(=O)c1cc(S(N)(=O)=O)ccc1OC (centres undefined),3.2% (active)
15,Nc1cc(Cl)c(NC2=NCCN2)c(Cl)c1,-2.8% (inactive)
16,O=c1[nH]c(=O)c2nc3ccccc3nc2[nH]1,8% (active)
17,CC(COc1ccccc1)N(CCCl)Cc1ccccc1 (centres undefined),9.5% (active)
18,CCN(CC)CCNC(=O)c1cc(S(C)(=O)=O)ccc1OC,-3.2% (inactive)
19,COc1cccc(C(=O)NCCN2CCN(c3ccc(Cl)cc3)CC2)c1,21.7% (active)
20,O=C1NC(=O)/C(=C/c2ccc3c(c2)OC(F)(F)O3)S1,-1.5% (inactive)
21,CC(N)(C(=O)O)c1ccc(C(=O)O)cc1 (centres undefined),-3.7% (inactive)
22,C[C@@H]1C(=O)NC2=Nc3cccc(Cl)c3CN21,-4.6% (inactive)
23,Oc1ccc(C2CNCCc3c2cc(O)c(O)c3Cl)cc1 (centres undefined),30% (active)
24,CN(CC[C@@H](Oc1ccc(C(F)(F)F)cc1)c1ccccc1)CC(=O)O,6.8% (active)
25,C=CCN1CCc2cc(O)c(O)cc2C(c2ccccc2)C1 (centres undefined),18% (active)

row,SMILES,inhibition
1,CCCCCCCCCC[Si](C)(C)CCC(=O)NC(Cc1ccc(C)cc1)c1ccccc1 (centres undefined),0.6% (active)
2,CN(C)CC/C=C1\c2ccccc2COc2ccccc21,-3.1% (inactive)
3,C=C1C[C@@]23CC[C@H]4[C@@](C)(CCC[C@@]4(C)C(=O)O)[C@@H]2CC[C@]1(O)C3,-3.8% (inactive)
4,CCCc1c(-c2ccc(O)cc2)nn(-c2ccc(O)cc2)c1-c1ccc(O)cc1,17.5% (active)
5,CC(C)NCC(O)c1ccc(O)c(O)c1 (centres undefined),4.8% (active) and 11.3% (active)
6,NCCCC(=O)O,-4% (inactive)
7,OC[C@H]1O[C@@H](n2cnc3c(NC4CCCCC4)ncnc32)[C@H](O)[C@@H]1O,4.8% (active)
8,C[C@](N)(Cc1ccc(O)c(O)c1)C(=O)O,8.7% (active)
9,O=C1OC(=O)C2C3CCC(O3)C12 (centres undefined),-1.3% (inactive)
10,CN=C(NC#N)NCCSCc1nc[nH]c1C,3.1% (active)
11,CC(C)NCC(O)COc1ccc(CCOCC2CC2)cc1 (centres undefined),-0.5% (inactive)
12,NC(CCCP(=O)(O)O)C(=O)O (centres undefined),0% (inactive)
13,N#C/C(=C\c1ccc(O)c(O)c1)C(=O)NCCc1ccccc1,28.3% (active)
14,O=C(c1ccc2c(c1)OCCO2)N1CCCCC1,4.8% (active)
15,NC(=O)c1cccc(N)c1,2.2% (active)
16,O=C1NC(=O)/C(=C/c2ccc3nccnc3c2)S1,4.5% (active)
17,Nc1nc2[nH]c(=O)cnc2c(=O)[nH]1,2.6% (active)
18,N[C@@H](CCCC(=O)O)C(=O)O,6.7% (active)
19,CC[N+](CC)(CC)CC,0.9% (active)
20,Oc1ccc(Cn2cc[nH]c2=S)cc1,5.9% (active)
21,CCN1/C(=C/C(C)=O)Sc2ccc(OC)cc21,10.3% (active)
22,COc1ccc(C(=O)NCc2cccnc2)cc1C(=O)NCc1cccnc1,-2.9% (inactive)
23,C=C(C)C1CC=C(C(=O)O)CC1 (centres undefined),-1.3% (inactive)
24,CC(=O)/C=C1\C(=O)N(C)c2ccccc21,7.8% (active)
25,CNc1cc(NS(=O)(=O)c2ccc(N)cc2)nc(NC)n1,3.7% (active)

row,SMILES,inhibition
1,C=CCN1CCc2c(cc(O)c(O)c2Br)[C@@H](c2ccccc2)C1,26.8% (active)
2,CN1CCCC1CCOC(C)(c1ccccc1)c1ccc(Cl)cc1 (centres undefined),0.6% (active)
3,COCCc1ccc(OCC(O)CNC(C)C)cc1 (centres undefined),-2% (inactive)
4,CCC1C(=O)OCC1Cc1cncn1C (centres undefined),5.6% (active)
5,Cc1ccc2nc(CN(CCN(Cc3nc4ccc(C)cc4[nH]3)Cc3nc4ccc(C)cc4[nH]3)Cc3nc4ccc(C)cc4[nH]3)[nH]c2c1,-0.7% (inactive)
6,Nc1nc2c(ncn2[C@@H]2O[C@H](CO)[C@@H](O)[C@@H]2O)c(=O)[nH]1,-3.6% (inactive)
7,NC(=O)CC[C@H](N)C(=O)O,2.8% (active)
8,CCOC(=O)C(C)(C)Oc1ccc(Cl)cc1,-1.7% (inactive)
9,CN(C)CCOC(C)(c1ccccc1)c1ccccn1 (centres undefined),-2.5% (inactive)
10,NC(=O)c1ccc2[nH]ccc2c1,0.6% (active)
11,O=C1NCc2c1c1c3ccccc3[nH]c1c1[nH]c3ccccc3c21,2.6% (active)
12,O=C(O)CP(=O)(O)O,-4% (inactive)
13,CC(C)NC[C@H](O)COc1ccc(CC(N)=O)cc1,5.2% (active)
14,Oc1ccc(O)cc1,11.1% (active)
15,Cc1nc2ccccn2c(=O)c1CCN1CCC(C(=O)c2ccc(F)cc2)CC1,-1.4% (inactive)
16,FC(F)(F)c1ccccc1-n1ccnc1,4% (active)
17,CC1(C)NC(=O)N(c2ccc([N+](=O)[O-])c(C(F)(F)F)c2)C1=O,-0.4% (inactive)
18,CCCCS(=N)(=O)CCC(N)C(=O)O (centres undefined),5.6% (active)
19,NC1(C(=O)O)CCc2cc(C(=O)O)ccc21 (centres undefined),-2.9% (inactive)
20,Nc1c2c(nc3ccccc13)CCCC2,-3.1% (inactive)
21,C=CCc1ccccc1OCC(O)CNC(C)C (centres undefined),6.4% (active)
22,CC(C)NC[C@H](O)COc1cccc2[nH]ccc12,-0.8% (inactive)
23,COc1cc2nc(N3CCN(C(=O)OCc4ccccc4)C(C(=O)NC(C)(C)C)C3)nc(N)c2cc1OC (centres undefined),4.3% (active)
24,NC[C@@H]1O[C@H](c2ccccc2)Cc2c1ccc(O)c2O,11% (active)
